Bioassay records as filed in PubChem BioAssay.
VDR inh – inhibitors of human vitamin D receptor | VDR-SRC2-3 peptide fluorescence polarization, 2 h | P11473 | AID 504847 | Potency, µM, for the others: max response, negative = inhibition, hits mostly inhibitors | hit rate 0.93% among 400,000; also: potency is read from the fitted curve at half-maximal effect; % is scaled to controls: 0 for no effect and ±100 for the full control effect
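After 23 nl compound addition and a short centrifugation, plates sat for 2 hours at ambient temperature; polarization of fluorescence then indicated loss of VDR binding to peptide SRC2-3.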
KCNH2 3.1 block – blocks the human KCNH2 3.1 channel isoform | U2OS KCNH2 3.1, thallium flux FluxOr; hits give low values | activity change, % (tested at about 1.8 µM) | hit rate 0.95% among 340,000 | AID 720553;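 active = maximum activity change below -70%; inconclusive = maximum activity change from -70% to -50%; inactive = maximum activity change above -50%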;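 also: thallium influx rate constant from kinetic fluorescence after stimulation buffer; % is scaled to controls: 0 for no effect and ±100 for the full control effect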
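Normalized rate constant (relative to positive and negative DMSO controls) derived from a 2 min kinetic fluorescence read after stimulation; U2OS cells expressing the 3.1 isoform via virus at 1.77 x 10^8 /mL.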
CBFb RUNX1 block – blocks binding between human CBF-beta and RUNX1 | Potency, µM (highest dose often 59.8 µM), inactives show top-dose activity, negative = inhibition, actives largely listed as inhibitors | 230,000 tested, under 10 active | AID 1477 | AlphaScreen CBFb-His/RUNX1-biotin binding, biochemical; also: % of control where 0% means no effect
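Room-temperature protein-protein interaction test with 30 nM each of His-tagged CBF-beta and biotinylated RUNX1, 15 min with compound, then 90 min with nickel plus streptavidin beads. Signal read in AlphaScreen mode.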
MBNL1-CUG inh – MBNL1-poly(CUG) RNA binding inhibition; TR-FRET MBNL1-His/biotin-(CUG)12 binding, 665/545 ratio; Q9NR56; Potency, µM (top dose mostly 57.5 µM), inactives show top-dose activity change, negative = inhibition, hits mostly inhibitors; hit rate 0.036% among 280,000; AID 2675; active = well fitted inhibition curve with a large enough effect in the signal ratio, with a control signal flat, not every such curve was filed as active; inconclusive = small, poorly fitted or top-dose-only effect, or effect the other way, or a change in a side signal; inactive = no such curve, though single readings can be large or run the other way; the % refers to the signal ratio; also: potency is read from the fitted curve at half-maximal effect; % is scaled to controls: 0 for no effect and ±100 for the full control effect
Target sequence (Q9NR56 whole entry, looked up): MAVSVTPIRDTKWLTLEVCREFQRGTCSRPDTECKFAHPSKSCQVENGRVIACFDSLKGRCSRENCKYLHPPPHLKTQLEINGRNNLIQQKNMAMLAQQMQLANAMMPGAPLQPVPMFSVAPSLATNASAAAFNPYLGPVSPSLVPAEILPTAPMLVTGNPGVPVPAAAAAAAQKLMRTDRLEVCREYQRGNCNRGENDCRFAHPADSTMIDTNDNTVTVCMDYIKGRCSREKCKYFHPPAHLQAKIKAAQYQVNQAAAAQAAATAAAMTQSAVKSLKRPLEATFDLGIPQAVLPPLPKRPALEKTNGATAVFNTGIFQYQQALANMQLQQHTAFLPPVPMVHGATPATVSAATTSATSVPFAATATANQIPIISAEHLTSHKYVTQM
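His-tagged MBNL1 binding to biotinylated (CUG)12 RNA was measured by TR-FRET using terbium anti-His antibody (0.055 ng/ul final) and streptavidin-XL665 (5 nM final). Compounds were titrated 92 nM to 58 uM; 60 min at room temperature.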
PLK1 PBD inh – blocks phosphopeptide binding to human PLK1 polo-box domain | P53350 | Plk1 PBD binding of FITC phosphopeptide, fluorescence polarization | Potency, µM, inactives show max response, negative = inhibition, most hits filed as inhibitors | hit rate 2.8% among 360,000; also: potency is read from the fitted curve at half-maximal effect; series mostly up to about 57 µM; % is scaled to controls: 0 for no effect and ±100 for the full control effect; nearly all actives have a fitted effect of over 65% in size
hERG WT inh – inhibitors of human wildtype KCNH2 potassium channel. U2OS, BacMam KCNH2, thallium flux FluxOr; hits give low values. activity change, % at 1.84 µM. hit rate 0.37% among 340,000;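 active = maximum activity change below -70%; inconclusive = maximum activity change between -70% and -50%; inactive = maximum activity change above -50%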; also: % is scaled to controls: 0 for no effect and ±100 for the full control effect
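U2OS cells were transduced with wild-type KCNH2 virus (2.03 x 10^8 / mL) for 4 h at room temperature, then cultured overnight at 37 C. Thallium flux was read with FluxOr dye. Rate constants were normalized to DMSO controls.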
Numbers without * were called inactive; ? = inconclusive; · = not tested or not shown. Only some compounds are listed: those with a hit (about 3.8% of all), similar ones and a draw of the others. Unless noted, calls follow the shape of the dose curve; as a rule, active = well fitted curve in the direction sought with a large enough effect; inconclusive = small, poorly fitted or top-dose-only effect, or another doubt; inactive = no such curve, though single readings can be large; an effect the other way counts as inactive or inconclusive.

SMILES | VDR inh | KCNH2 3.1 block | CBFb RUNX1 block | MBNL1-CUG inh | PLK1 PBD inh | hERG WT inh
CCCOc1ccc(CCc2n[nH]c(=S)n2-c2ccccc2)cc1 | -7% | -74* | -1% | -6% | -19% | -3
Cc1c(CC(=O)NCCc2ccccc2)c(=O)oc2c(C)c3occ(C(C)(C)C)c3cc12 | -3% | · | · | · | · | ·
Cc1cc2nc(SCC(=O)Nc3ccccc3C(=O)O)[nH]c2cc1C | -3% | -138* | 3% | -4% | -17% | 6
Cc1cc(C)nc(NC2=NCCN2C(=O)NC2CCCCC2)n1 | -15% | -34 | 1% | -5% | 7.5µM* | 0
Cc1ccc(C2C=C(c3ccccc3)Nc3ncnn32)cc1 (stereo unspecified) | ? | -2 | · | · | 30µM* | -2
CCOC(=O)c1nn(-c2ccc(C)c(C)c2)cc1O | 1% | 6 | -2% | -3% | 1% | 3
COc1ccc(-c2csc3nc(-c4cccnc4)nc(Cl)c23)cc1OC | ? | -4 | -2% | 14% | 27µM* | -11
CC1(C)CC(=O)C2=C(C1)c1c(ccc3ccccc13)NC2c1cc([N+](=O)[O-])cc([N+](=O)[O-])c1O (stereo unspecified) | -6% | 3 | -1% | ? | 3.4µM* | 0
CC(C)c1ccc(CNc2nc(-c3ccco3)nn2S(=O)(=O)c2ccc(F)cc2)cc1 | 7% | · | · | · | · | ·
COc1cccc(C2=NOC(C(=O)Nc3ccccc3SC)C2)c1 (stereo unspecified) | -17% | 14 | 8% | 4% | 30µM* | 2
CCOC(=O)C1(Cc2ccccc2)CCCN(C(=O)c2cnn(CC)c2)C1 (stereo unspecified) | -18% | -15 | · | -11% | 24µM* | 7
O=C(CSc1ccccc1C(=O)O)NC12CC3CC(CC(C3)C1)C2 | -25% | -1 | -3% | 4% | 30µM* | 9
FC(F)(F)c1ccccc1/C=N/n1c(C2CCCCC2)n[nH]c1=S | -10% | -2 | · | -3% | 27µM* | -4
CSc1nc(N2CCN(CCO)CC2)c2sc3nc(-c4ccco4)c4c(c3c2n1)CCC4 | · | · | -1% | 0% | · | ·
CCOC(=O)C1CCN(C(=S)Nc2ccccc2)CC1 | 0% | -39 | 3% | 3% | -18% | -11
COc1ccc(OCCn2c(C)nc3ccccc32)cc1 | · | 1 | · | · | -20% | -1
Cc1[nH]n(C(N)=S)c(=O)c1C(c1ccccc1)C(C#N)C#N (stereo unspecified) | ? | -4 | 1% | 11% | ? | -16
COc1ccccc1OCCOc1ccc(/C=C2\C(=N)N3N=C(S(C)(=O)=O)SC3=NC2=O)cc1 | 79µM* | 5 | · | 1% | 13µM* | 6
Cc1cn2c(=O)cc(COC(=O)c3cccc(NC(=O)COc4ccccc4Cl)c3)nc2s1 | 3% | · | · | · | · | ·
Cc1cc(NC(=O)CSc2nccn2-c2cccc(F)c2)no1 | 8% | -10 | · | · | -4% | 17
COc1cccc(CNC(=O)c2ccc(CN3CC(=O)N4CCCCC4C3=O)cc2)c1 (stereo unspecified) | 1% | · | · | · | · | ·
CC(=O)Nc1c(O)cc(Br)c2nonc12 | -21% | · | · | · | · | ·
Cc1cccc(CN2CCN(CCCc3ccccc3)CC2)c1 | · | · | 0% | -6% | · | ·
CN(Cc1ccco1)c1cc(-c2ccccc2Cl)ncn1 | 45µM* | · | · | · | · | ·
CC1=C(c2ccc(C)cc2)S(=O)(=O)N(Cc2ccc(C(=O)Nc3ccc(C)c(F)c3)cc2)C1=O | 0% | · | · | · | · | ·
SMILES | VDR inh | KCNH2 3.1 block | CBFb RUNX1 block | MBNL1-CUG inh | PLK1 PBD inh | hERG WT inh
Cc1ccccc1OCC(=O)NCC(=O)OCc1cccc2ccccc12 | -9% | · | · | · | · | ·
Oc1c(Cl)cc(Cl)cc1/C=N/c1nccs1 | 79µM* | 2 | -27% | -5% | 34µM* | -1
CCCCn1c(/C=N/Nc2nc3ccccc3[nH]2)nc2ccccc21 | -22% | -44 | · | 6% | 8% | -73*
CCc1ccc(-n2c(CSc3nnnn3-c3ccccc3)nc3ccccc3c2=O)cc1 | -21% | -5 | 2% | -2% | 6µM* | -2
CCc1nn(CC(=O)NCc2ccccc2)c(=O)c2cccn12 | 7% | · | · | · | · | ·
COc1cc(CN2CCN(c3ccccc3F)CC2)c([N+](=O)[O-])cc1OC | -16% | 11 | -10% | ? | 27µM* | -2
CCOC(=O)C1(CCCc2ccccc2)CCN(Cc2nccn2CC)CC1 | -4% | -93* | -5% | 11% | -19% | -13
CC(NC(=O)c1ccco1)C(=O)O (stereo unspecified) | -21% | -116* | · | · | ? | -5
CC(=O)OCc1nc2sc(C)c(C)c2c(=O)[nH]1 | 3% | 1 | 5% | 4% | -9% | 0
CC(C)(C)c1cc(C(=S)N2CCCC2)cc(C(C)(C)C)c1O | ? | 8 | · | 0% | 30µM* | -3
CCOc1ccc(NC2=C(Cl)C(=O)N(Cc3ccccc3)C2=O)cc1 | -8% | -21 | -23% | 22% | -11% | 2
O=C(/C=C\c1ccccc1)Nc1ccc(NC(=O)c2ccco2)cc1 | 20µM* | -80* | 0% | 14% | 3.4µM* | 11
CC(=O)c1ccc(N2CCN(CC(O)COC(c3ccccc3)c3ccccc3)CC2)cc1 (stereo unspecified) | 27% | -14 | · | -10% | -18% | 5
CCNC(=O)NCc1cccc(Cl)c1 | 4% | · | · | · | · | ·
CCOC(=O)C1(CC)CC(CSc2nc3ccccc3[nH]2)OC1=O (stereo unspecified) | 11% | 4 | 5% | -7% | 2% | 6
COc1ccc(CNC(=O)c2sc(=S)n(-c3ccccc3)c2N)cc1 | 2% | 1 | -11% | 2% | 13µM* | 1
COc1cccc(N/N=C/c2cccc(Br)c2O)c1 | -8% | 22 | -9% | -11% | -10% | 0
Cc1ccsc1/C=N/Nc1ncc(Cl)cc1Cl | 4% | -2 | -2% | 3% | -8% | -4
Cc1oc(=O)c(NC(=O)c2ccc(Cl)cc2)cc1C(=O)c1ccccc1 | 25µM* | -4 | -1% | -11% | -13% | -3
CCN1CCN(C(=O)Nc2cccc(C(F)(F)F)c2)CC1 | -4% | -79* | -1% | -5% | 0% | 5
CSc1ccc(S(=O)(=O)NCc2ccc(C)cc2)cc1 | 11% | -78* | 13% | -8% | -7% | 41
O=C(Oc1c(Br)cc([N+](=O)[O-])cc1Br)c1cccnc1 | -10% | 14 | 4% | 20% | 19µM* | 4
